Experiment [1] addresses RUNX1 (UniProt Q01196). The experiment can be described thus: RUNX1 binding intensity (PBM fluorescence), RUNX1 alone (arbitrary fluorescence units); higher = stronger binding. The conditions noted are these: RUNX1 concentration 2 nM; ETS1 concentration 0 nM. As to the method:
(§1)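 Cooperative gcPBM on 36-bp genomic probes with neighbouring ETS1 and RUNX1 sites. Recombinant human RUNX1 (2 nM) was incubated alone or with ETS1 (25 nM) and detected with anti-RUNX1 antibody plus Alexa488 secondary. Values are medians over 4 replicate spots; the RUNX1+ETS1 data were normalised to the RUNX1-only data. The probes sit in constant array flanks that are not printed.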

In experiment [2] the target is RUNX1 (UniProt Q01196). Kind of experiment: RUNX1 binding intensity (PBM fluorescence) in presence of ETS1, normalised to RUNX1-only experiment (arbitrary fluorescence units); higher = stronger binding. To be noted: RUNX1 concentration 2 nM; ETS1 concentration 25 nM. Here is the method:
as §1

Another experiment concerns the target T1, ETS1 (UniProt P14921).
T1 sequence: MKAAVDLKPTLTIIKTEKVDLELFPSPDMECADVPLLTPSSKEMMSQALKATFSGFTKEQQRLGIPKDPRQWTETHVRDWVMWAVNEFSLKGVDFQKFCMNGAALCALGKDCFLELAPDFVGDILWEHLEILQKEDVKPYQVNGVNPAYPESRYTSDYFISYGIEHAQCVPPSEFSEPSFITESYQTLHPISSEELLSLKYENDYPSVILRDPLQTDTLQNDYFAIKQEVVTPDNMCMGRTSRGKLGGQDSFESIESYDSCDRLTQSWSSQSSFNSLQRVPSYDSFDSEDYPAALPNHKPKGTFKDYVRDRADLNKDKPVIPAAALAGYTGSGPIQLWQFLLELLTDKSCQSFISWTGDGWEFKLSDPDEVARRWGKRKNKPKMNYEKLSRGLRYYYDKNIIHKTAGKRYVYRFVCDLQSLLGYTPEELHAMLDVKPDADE
Kind of experiment: ETS1 binding intensity (PBM fluorescence) in presence of RUNX1, normalised to ETS1-only experiment (arbitrary fluorescence units); higher = stronger binding. To be noted: ETS1 concentration 1 nM; RUNX1 concentration 25 nM.
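Throughout, for RUNX1 binding intensity (PBM fluorescence) in presence of ETS1, normalised to RUNX1-only experiment: Full-length recombinant human ETS1 or RUNX1 bound to double-stranded 36-bp genomic probes on microarrays, detected by protein-specific primary antibody and Alexa488 secondary, spot fluorescence as median of four replicate spots.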
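Throughout, for RUNX1 binding intensity (PBM fluorescence), RUNX1 alone: Full-length recombinant human RUNX1 bound to double-stranded 36-bp genomic probes on a high-density microarray, scored as Alexa488 fluorescence per spot via anti-RUNX1 antibody, median of four replicate spots.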

RUNX1, sequence (Q01196 whole entry): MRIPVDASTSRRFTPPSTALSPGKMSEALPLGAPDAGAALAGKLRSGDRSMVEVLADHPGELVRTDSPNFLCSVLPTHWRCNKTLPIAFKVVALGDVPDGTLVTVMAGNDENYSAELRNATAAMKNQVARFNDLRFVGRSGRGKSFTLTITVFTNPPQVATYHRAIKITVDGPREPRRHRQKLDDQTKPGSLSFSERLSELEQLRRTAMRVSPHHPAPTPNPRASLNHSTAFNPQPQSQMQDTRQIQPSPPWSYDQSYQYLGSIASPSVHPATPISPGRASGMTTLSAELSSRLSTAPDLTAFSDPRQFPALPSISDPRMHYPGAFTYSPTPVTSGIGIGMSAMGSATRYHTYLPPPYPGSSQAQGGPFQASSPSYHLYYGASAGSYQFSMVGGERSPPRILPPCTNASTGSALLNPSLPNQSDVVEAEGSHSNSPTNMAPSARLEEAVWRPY

CTCACTTCCCCGGCAGCTCCCTCGCCCCGACCGCAG: the RUNX1 binding intensity amounted to 1910 in the experiment with RUNX1 [1] and 2740 with RUNX1 [2].

As for AACTCCTGGCCGGAACGGCACAGACCGCACTCCCGC, the RUNX1 binding intensity with RUNX1 [1] stood at 938; with RUNX1 [2], 917.

Turning to TCCGCCCGCGGATGCTGAGAACCGCAGCTGCACAAG, the RUNX1 binding intensity with RUNX1 [1] is 948; in the experiment with RUNX1 [2] it was 827.

TTGCTCGGCTTCCTGGAGCTGTGGTCCGTGTGGGCT: the results for the RUNX1 binding intensity with RUNX1 [1] and in the experiment with RUNX1 [2] were 708 and 1020, respectively.

As to CTGTCCGCGACATCCGGGACCTGCGGGACCGCCGAT, the RUNX1 binding intensity was determined as 765 with RUNX1 [1] and 1760 with RUNX1 [2].

For GCCTCCTTCCTGGGCTCCTTTAAGAGGGTGGTAACG, the RUNX1 binding intensity with RUNX1 [1] worked out at 743; with RUNX1 [2] it was 1130.

In the case of CTTTCTGGTTTCCTTCCTTTTTGGTTTTGGTTTCAT, the RUNX1 binding intensity in the experiment with RUNX1 [1] was 1630; with RUNX1 [2] it was 2830.

On to CAGTGTTCCGCGTCCGGGGGTTTGTGGGAGTTGCCT, for which the RUNX1 binding intensity in the experiment with RUNX1 [1] was 989; with RUNX1 [2] it was 1120.

With AGAGGCTTCCTGAGGAACTGGTGTGGTCAGGGGAGC, the RUNX1 binding intensity with RUNX1 [1] came to 740; with RUNX1 [2], 1010.

For CCCATCCATCCGCCTCCAAAGTAACCTCAAGAATTT, the figures for the RUNX1 binding intensity in the experiment with RUNX1 [1] and with RUNX1 [2] were 2140 and 2490, respectively.

Consider CCCGGCCCAGGAAACTTCAGACTTCACCGCAGCTTC, for which the RUNX1 binding intensity in the experiment with RUNX1 [1] came out at 1060; in the experiment with RUNX1 [2], 1030.

For the sequence GCCAAGGCCTTCCGCCGAGTTGGTTTTTGGGTTGTT, the RUNX1 binding intensity with RUNX1 [1] amounted to 867; with RUNX1 [2], 952.

Regarding GTTGGTCGCGCGCCTTCCTGCGGCTAAGATGGCGAC, the RUNX1 binding intensity was 749 with RUNX1 [1] and 923 with RUNX1 [2].

For CCGCCCCCGGACGGTCACAGCACCCAAACCGCAGGC, the RUNX1 binding intensity stood at 2740 with RUNX1 [1] and 3240 with RUNX1 [2].

For ATTAAAAAAATTTCCTTTGTGGTCACTTAGTTATTA, the RUNX1 binding intensity was 1350 with RUNX1 [1] and 1520 with RUNX1 [2].

As for GATGACTTCCTCAGTTCAGGGCTATGTGCGGGGGAG, the RUNX1 binding intensity stood at 833 in the experiment with RUNX1 [1] and 1060 in the experiment with RUNX1 [2].

Consider GACACAAGACAGTTTCCGTCAGTGGTTAAGCCCTAA, for which the RUNX1 binding intensity came out at 845 with RUNX1 [1] and 1270 with RUNX1 [2].

Consider TAGGCGGAAAGCCCGCTAGCCTAAACCACAGAGGGT, for which the figures for the RUNX1 binding intensity with RUNX1 [1] and with RUNX1 [2] were 896 and 872, respectively.

Turning to ACCGAAAACAGGGCCTTCCGCGGTTATACAGATCCT, the RUNX1 binding intensity in the experiment with RUNX1 [1] was found to be 868; with RUNX1 [2], 998.

For GGCGGGGCATCCGGCAGCACCGCCTGCGGGCGCCCG, the RUNX1 binding intensity in the experiment with RUNX1 [1] was determined as 667; with RUNX1 [2] it was 1070.

Take TGCTGCAGCGGCGCTTCCTGGTGGTCAGGGCGCCAT: the RUNX1 binding intensity was determined as 707 with RUNX1 [1] and 924 with RUNX1 [2].

As for ACGTCAGCATCCGCCGGGCTCGCGGTAAGGTGTGAG, the values for the RUNX1 binding intensity in the experiment with RUNX1 [1] and with RUNX1 [2] were 736 and 1280, respectively.

As to CGGGCCGGATCGCCTTCGCCGCCGCCCGCCCGCAAA, the RUNX1 binding intensity with RUNX1 [1] is 979; with RUNX1 [2], 866.

TAAATCGGAAACTCGCCGCTCAGCCCGCAGCCGCCG: the RUNX1 binding intensity with RUNX1 [1] came to 901; with RUNX1 [2] it was 808.

Take TGACACCAGCCCTGAGGATGTGGTTCATCCTCCCAC: the RUNX1 binding intensity is 868 in the experiment with RUNX1 [1] and 817 with RUNX1 [2].

Consider CAAGCCAACATCCTGACAGTTTAGAAACCACAGGAG, for which the RUNX1 binding intensity in the experiment with RUNX1 [1] amounted to 779; in the experiment with RUNX1 [2], 1300.

For GGCGAGGCTGAGAGGAAACCACACTCTCACTGGGGT, the values for the RUNX1 binding intensity in the experiment with RUNX1 [1] and with RUNX1 [2] were 933 and 921, respectively.

Turning to CCTCCGGAACGGCGCGGGGGATTGTGGGGTGTAGGG, the RUNX1 binding intensity came out at 910 with RUNX1 [1] and 761 in the experiment with RUNX1 [2].

Consider TCCTGCCCTCCCATCCTGTGGTCAGAGGCCAGGGCT, for which the RUNX1 binding intensity with RUNX1 [1] was found to be 854; with RUNX1 [2] it was 1580.

On to TATCGACAAAAGTTCCGGCCCGCGGTAGCGGAGGGA, for which the RUNX1 binding intensity stood at 879 in the experiment with RUNX1 [1] and 970 in the experiment with RUNX1 [2].

Consider AATCGCGCAGTTCCGCAGCTGCCGCCCCACAACCGT, for which the results for the RUNX1 binding intensity with RUNX1 [1] and in the experiment with RUNX1 [2] were 863 and 960, respectively.

Take TTAACTCCACGGAAGAATAAACCACCACCGCTCACC: the RUNX1 binding intensity in the experiment with RUNX1 [1] came to 1080; with RUNX1 [2] it was 908.

Turning to GCTGGGCCATCCTGCCACATGCACCGCATCTCTGGG, the RUNX1 binding intensity with RUNX1 [1] was found to be 759; with RUNX1 [2], 878.

On to GGGACAGACTCTCCAGGATGTGGTTGGATTTTGGGC, for which the figures for the RUNX1 binding intensity in the experiment with RUNX1 [1] and in the experiment with RUNX1 [2] were 754 and 1040, respectively.

With CATCTCGGAAACGGACAGCAAGATCCCGCATTAACA, the RUNX1 binding intensity was determined as 977 with RUNX1 [1] and 853 with RUNX1 [2].

On to TCTGGCTGGGTGTTGGGATGTGGTTAACCGGGTTGG, for which the RUNX1 binding intensity with RUNX1 [1] amounted to 797; in the experiment with RUNX1 [2] it was 876.

Regarding TGCAATTGGCAGACAGGAAACCGCGGCGTTTTCTGG, the results for the RUNX1 binding intensity with RUNX1 [1] and in the experiment with RUNX1 [2] were 764 and 1440, respectively.

As for TGGGTGCCGGATTCGGTGAGTGTGGTTCTCATGATG, the values for the RUNX1 binding intensity with RUNX1 [1] and in the experiment with RUNX1 [2] were 654 and 895, respectively.

For the sequence GGCGACCAGCTCCGGAAAGCGCGGTGGGGACGCGCT, the RUNX1 binding intensity came out at 805 with RUNX1 [1] and 865 with RUNX1 [2].

With CTTGTGCCTACATCCTGTAGCTGTGGTTTAGGGACG, the values for the RUNX1 binding intensity with RUNX1 [1] and with RUNX1 [2] were 887 and 2050, respectively. Further, in the experiment with ETS1, the ETS1 binding intensity was found to be 6810.

TCCCGGCGTTCTTCCGCTGGCTCAGCCGCAAGTACC: the RUNX1 binding intensity was 818 with RUNX1 [1] and 1170 in the experiment with RUNX1 [2]. For the same sequence, the ETS1 binding intensity with ETS1 was 822.

As to ACACAGGAAGCAAAAGTTAAGCTATAAAACCCGCAA, the RUNX1 binding intensity worked out at 969 with RUNX1 [1] and 1240 with RUNX1 [2]. Further, the ETS1 binding intensity with ETS1 is 765.

For the sequence AAATCCACTCAGAGGAAACCACAGGCCTGGCCCAGC, the RUNX1 binding intensity is 1300 in the experiment with RUNX1 [1] and 1690 with RUNX1 [2]. For the same sequence, in the experiment with ETS1, the ETS1 binding intensity worked out at 622.

For the sequence AGCTTCCTGTTTGGCCTTGCTGATGTCACCGCATTA, the RUNX1 binding intensity stood at 932 in the experiment with RUNX1 [1] and 2360 with RUNX1 [2]. In addition, in the experiment with ETS1, the ETS1 binding intensity amounted to 1090.

With TTGGTTGTTGCCAGAGGATGTGGGTTGGCGGGGGAG, the RUNX1 binding intensity in the experiment with RUNX1 [1] stood at 897; with RUNX1 [2] it was 933. Moreover, the ETS1 binding intensity with ETS1 worked out at 4480.

For AGGTTTTGAAAGAGGAAACCACATACCCGAAAACCA, the figures for the RUNX1 binding intensity with RUNX1 [1] and with RUNX1 [2] were 1030 and 1160, respectively. The ETS1 binding intensity with ETS1 amounted to 2030.

Take TGGGGCTCTTCCTGCTTATGTGACCACAGCACCTTG: the RUNX1 binding intensity turned out to be 936 with RUNX1 [1] and 1760 with RUNX1 [2]. Moreover, in the experiment with ETS1, the ETS1 binding intensity was 679.

Values taken from the supplement of paper PMC10681739.
